CDC25B-CDK2 inh = primary biochemical HTRF screen for blockers of M-phase inducer phosphatase 2 binding to CDK2/cyclin A; AID 1259370, 2018; hit rate 0.72% among 94,000; HTRF CDC25B-CDK2/CyclinA binding, anti-His/anti-Flag; stronger effect = higher value; z-score (concentration not given with the values); P30305+P24941; in the data active = z-score above about 3.2
HIV TAR-Tat = TAR RNA-Tat peptide displacers, HIV-1, primary screen, biochemical, FRET, FAM/TAMRA-labeled Tat | z-score (no concentration beside the values) | hit rate 0.6% among 100,000 | HIV-1 TAR RNA, Tat peptide displacement FRET; stronger effect = higher value; active = z-score of 3 or more in at least 2 runs
Numbers stand for hits; - = inactive; . = no result shown; ! = a repeat was not active. Sampled rows, rich in hits. Any-hit rate of the full collection: about 0.9%.

SMILES	CDC25B-CDK2 inh	HIV TAR-Tat
Cc1ccc(-c2noc(-c3nnn(-c4ccc(F)cc4)c3C)n2)cc1	.	-
COc1cccc(C2NC(=O)c3c(sc4c3CCN(C)C4)N2)c1OC (stereo not given)	-	-
CCOc1ccc(S(=O)(=O)N(C(=O)c2ccco2)c2cc3sc(=O)oc3c3ccccc23)cc1	-	-
Clc1ccccc1-c1ccc(-c2nn3c(-c4ccco4)nnc3s2)o1	15.2	-
C=CCc1cccc(/C=N/Nc2nc(-c3cc4cc(OC)ccc4oc3=O)cs2)c1O	-	.
Cc1nc(C)c(S(=O)(=O)Oc2ccc3occ([N+](=O)[O-])c3c2)s1	-	.
O=C1NC(c2ccco2)c2c1n[nH]c2-c1ccco1 (stereo not given)	5.3	-
COc1ccc(Br)cc1C1C(C#N)=C(N)Oc2cc(O)ccc21 (stereo not given)	-	-
CCCN[C@H]1CCc2nc(N)sc2C1	-	11!
Cc1cc2nc(Nc3nc4c(c(=O)[nH]3)CCCC4)nc(C)c2cc1C	-	.
Cc1cc(-c2ccc(C)c(S(=O)(=O)Nc3ccc(C)c(F)c3)c2)n[nH]1	.	-
O=C(COC(=O)c1ccco1)c1ccc(Cl)cc1	-	.
COc1ccc(C2/C(=C(\O)c3ccc(F)cc3)C(=O)C(=O)N2c2nncs2)cc1OC (stereo not given)	-	-
COc1ccc(C2CC(=O)N3CN(CCC(C)C)CSC3=C2C#N)cc1 (stereo not given)	-	-
CCCCOC(=O)c1c(N)n(-c2ccc(OC)cc2)c2nc3ccccc3nc12	11	-
N#CC1=C2N=C(N)c3ccccc3N2C2=C(C(=O)CCC2)C1c1cccc(Cl)c1 (stereo not given)	19	-
CCOC(=O)C1CCN(c2cc(NCCCN(C)C)c3c4c(onc24)-c2ccccc2C3=O)CC1	-	-
COc1ccc(OC)c(NS(=O)(=O)c2c(C)nc3sc4ccccc4n3c2=O)c1	.	-
COc1ccc2cc(NC(=O)Nc3ccc(OC)c4cccnc34)n(C)c2c1	14	-
Cc1ccc2c(c1)-c1cc(C)nn1C(c1cc(C)ccc1O)N2 (stereo not given)	-	-
COc1ccccc1C1NC(=O)c2c(sc3c2CCN(C)C3)N1 (stereo not given)	4.5	-
COc1cc(C(=O)Nc2ccccc2SCCC#N)cc(OC)c1OC	-	.
CC(=O)c1ccc(N2CCN(c3nc4ccccc4c4nc(-c5cccnc5)nn34)CC2)cc1	-	.
N#CC1=C2SCN(c3ccccc3F)CN2C(=O)CC1c1cccc(F)c1 (stereo not given)	6.6	-
Cc1ccc(Sc2nnc3c(=O)n(C)c(=O)n(C)c3n2)cc1	-	-
SMILES	CDC25B-CDK2 inh	HIV TAR-Tat
COc1ccc(NS(=O)(=O)c2c(C)[nH]c3ccccc3c2=O)cc1OC	-	-
OCCCNc1ncnc2c1c(-c1ccccc1)cn2-c1ccc(Cl)cc1	-	.
Cc1c(C(=O)NC2CCC(C)CC2)oc2ccc3c(c12)C(O)CC(C)(C)O3 (stereo not given)	-	-
O=C(Cn1c(=O)cnc2cc(S(=O)(=O)N3CCCCC3)ccc21)NCc1ccco1	-	-
COc1cccc(-c2nc(=S)c3c([nH]2)Oc2c(cccc2OC)C3)c1O	-	35.1
O=C(NCc1cccs1)c1n[nH]c2c1CCCC2	-	.
Cc1ccccc1/C=C/c1nn2c(-c3ccoc3C)nnc2s1	-	-
O=C(NCc1ccccc1)c1sc(=S)n2c1[nH]c(=O)c1ccccc12	.	8.36
O=c1[nH]c2ccc(NCC#Cc3ccccc3)cc2[nH]1	-	-
CC(C)c1ccc(C2CC(=O)N3CN(Cc4ccco4)CSC3=C2C#N)cc1 (stereo not given)	-	-
Cc1ccc(S(=O)(=O)Nc2cc(Sc3nc4ccccc4[nH]3)c(O)c3ccccc23)cc1	18	.
COc1ccc(-c2cc(C3CCN(c4nc(N)c5cc(OC)c(OC)cc5n4)CC3)[nH]n2)cc1OC	19.8	.
O=C(O)c1c[nH]c2ccc(S(=O)(=O)N3CCCC3c3ccco3)cc2c1=O (stereo not given)	-	5.5
O=C(NCC1CCCO1)c1cccc(N2C(=O)c3ccc([N+](=O)[O-])cc3C2=O)c1 (stereo not given)	3.5	.
COCCN1CCN(C2CCN(C(=O)NC3CCCC3)CC2)C(=O)C1=O	.	-
CCN(CC)c1ccc(NC(=O)CSc2ccsc2[N+](=O)[O-])c(C)c1	-	12
O=C1CC(c2ccco2)Cc2[nH]c(=O)c(-c3nc(-c4cccc(Cl)c4)cs3)cc21 (stereo not given)	-	-
COc1cccc2c1Oc1ncccc1N(C(=O)CCC(=O)O)C2	-	-
CCOc1cccc(-c2nc(=S)c3c([nH]2)Oc2c(cccc2OC)C3)c1O	-	22.7
O=C(O)CCSc1cccc2cccc(C(=O)O)c12	10.9	.
CC1(C)Cc2c(c(N3CCOCC3)nc3sc4c(NCC5CCCO5)ncnc4c23)CO1 (stereo not given)	-	-
Cn1c(C(=O)N2CCC(C(=O)NCCCN3CCOCC3)CC2)cc2sccc21	-	-
C=CCN1C(=O)C2(c3ccccc31)c1c(oc3ccc(F)cc3c1=O)C(=O)N2CCCOC (stereo not given)	-	-
CN1C(=O)Cc2cc(NS(=O)(=O)c3ccccc3Br)ccc21	.	-
CC(C)NC(=O)c1sc(=S)n2c1[nH]c(=O)c1ccc(C(=O)NC(C)c3ccccc3)cc12 (stereo not given)	.	-
SMILES	CDC25B-CDK2 inh	HIV TAR-Tat
Cc1cc(-c2ccc(S(=O)(=O)Nc3cccc(Br)c3)s2)n[nH]1	.	-
O=C(CCCc1nc(-c2ccco2)no1)Nc1ccncc1	-	4.2
Cn1c2c(c(=O)[nH]c1=O)C(c1ccccc1)C1=C(N2)c2ccccc2C1=O (stereo not given)	-	-
Nc1cccc(C2NC(=O)CS2)c1 (stereo not given)	9.97	-
COc1ccc(NS(=O)(=O)c2ccc(NS(=O)(=O)c3ccc(Cl)cc3)cc2)cc1	-	-
O=C(CCc1nc(-c2ccco2)no1)Nc1ccncc1	-	-
Cn1c(C(F)(F)F)nnc1S(=O)(=O)Cc1ccc(-c2csnn2)cc1	15.8	.
CC1CCCCN1C(=O)Cn1c(=O)n(-c2ccc(F)cc2F)c(=O)c2sccc21 (stereo not given)	-	.
C/C(=N\NC(=O)c1cc(C(C)(C)C)[nH]n1)c1ccc(Br)cc1	-	.
Fc1cccc(Nc2ncnc3onc(-c4ccc(Cl)cc4)c23)c1	.	18
Cc1ccc(CSc2nc3c(c(=O)[nH]2)C(c2cccc(O)c2)CC(=O)N3)cc1 (stereo not given)	-	-
CC1C/C(=N/NC(N)=O)C(C)C(C)S1 (stereo not given)	-	.
CC(=O)Nc1ccc(NC(=O)c2nccnc2C(=O)O)cn1	11	.
CCCSc1nc2c(c(=O)[nH]1)C(c1ccc(OC)c(OC)c1)C(C(=O)OC)=C(C)N2 (stereo not given)	-	-
CCN(CC)CCNc1cc(N2CCCC2)c2noc3c2c1C(=O)c1ccccc1-3	-	-
CCn1cc(Br)c(C(=O)Nc2cc(OC)c(OC)c(OC)c2)n1	-	.
O=c1oc(Cc2ccccc2)nc2scc(-c3ccccc3)c12	-	-
O=C(CCc1nc2sc3c(c2c(=O)[nH]1)CCCCC3)N1CCN(c2ccc(F)cc2)CC1	.	-
COc1ccc(Cc2nnc3sc(/C=C/c4ccco4)nn23)cc1	-	8.3
CN(C)S(=O)(=O)N(CC(=O)N1CCc2ccccc2C1)c1ccccc1	-	11
C/C(CC(C)(C)Nc1ccccc1)=N\O	14	.
CCc1ccc(Nc2c(C)c(C)nc3ncnn23)cc1	.	-
